Screens as filed in PubChem.
D3 antag: D3 dopamine receptor (human) antagonism | AID 652054 | P35462 | D3R cells, DiscoveRx beta-arrestin luminescence, antagonist mode; stronger effect = lower value | max response, negative = inhibition, % | 2.5% of 360,000 active; in the data active means max response below about -50%; inconclusive means no clear call, values can overlap the other calls
Target sequence (P35462 whole entry, looked up): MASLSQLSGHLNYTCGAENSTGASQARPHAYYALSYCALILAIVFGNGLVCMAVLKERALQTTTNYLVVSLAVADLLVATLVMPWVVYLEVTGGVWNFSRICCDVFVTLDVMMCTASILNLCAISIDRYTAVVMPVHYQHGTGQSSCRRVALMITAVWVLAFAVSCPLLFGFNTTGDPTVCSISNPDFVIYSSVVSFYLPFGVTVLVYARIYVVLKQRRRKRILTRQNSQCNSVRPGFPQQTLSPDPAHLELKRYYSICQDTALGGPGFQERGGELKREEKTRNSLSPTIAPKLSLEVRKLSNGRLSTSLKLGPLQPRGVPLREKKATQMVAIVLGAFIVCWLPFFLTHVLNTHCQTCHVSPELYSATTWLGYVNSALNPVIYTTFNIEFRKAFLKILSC
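Cells expressing the human receptor were seeded at 1500 cells/well, incubated overnight at 37 degrees C in 5% CO2, then exposed to library compounds with dopamine controls for 90 minutes at 37 degrees C before luminescent detection.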
TSHR antag: antagonists of human thyroid stimulating hormone receptor; TSHR-expressing cells, TSH-stimulated cAMP HTRF, 2 h; stronger effect = lower value; activity change, negative = inhibition, % at 11.5 µM; 0.2% of 330,000 active; P16473; AID 504810;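 active means activity change below a set negative limit, meaning inhibition stronger than a set level, cut at about -70% in these data; inconclusive means activity change between two set negative limits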
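TSHR-expressing cells were treated with compounds, then stimulated with TSH at EC80 (4nM final) for 2 hours at 37 deg C. Cellular cAMP was measured by HTRF competition between lysate cAMP and cAMP-d2 for a cryptate-labelled anti-cAMP antibody.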
B2AR arrestin: agonists driving beta-arrestin recruitment to human beta2-adrenergic receptor; P07550; beta-arrestin recruitment to beta2AR, cell-based reporter; Potency, µM (top dose mostly 46.1 µM), actives largely listed as activators; 0.02% of 330,000 active; active means well fitted activation curve with a large enough effect; inconclusive means small, poorly fitted or top-dose-only effect; further: nearly all actives have a fitted effect of over 65% in size
D3 ag: D3 dopamine receptor (human) agonism | max activation, % | P35462 | D3R DiscoveRx beta-arrestin cells, luminescence, 90 min | 0.58% of 410,000 active; in the data active means max activation above about 30%
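Agonist mode: compounds and dopamine controls were applied to plated cells for 90 min at 37 degrees C after an overnight attachment at 1500 cells/well. Luminescent read-out followed 30 - 60 minutes at room temperature with DiscoveRx detection reagent.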
Hits are given with their value; n = inactive; u = inconclusive; x = no result given. Compounds with a hit are over-represented: about 2.9% of the library has one in this group of screens.

SMILES	D3 antag	TSHR antag	B2AR arrestin	D3 ag
COc1cccc2cc(C(=O)OC(C)C(=O)c3ccc(C)cc3)c(=O)oc12 (stereo not given)	n	n	n	n
O=[N+]([O-])c1ccc(OCCCCN2CCc3ccccc3C2)cc1	-102	n	n	n
Cc1ccc(CN2C3CCCC2CC(NC(=O)c2ccc(F)cc2)C3)cc1 (stereo not given)	-88	n	n	n
NC(=O)C1=C[C@@H](c2ccc(C(F)(F)F)cc2)C[C@@H](OCc2ccc(CO)cc2)O1	-56	n	n	n
C(=C\c1ccccc1)/CN1CCN(C(c2cccs2)c2nnnn2Cc2ccccc2)CC1 (stereo not given)	-73.3	x	x	n
O=C(Nc1ccc(C(=O)OCc2cc(=O)n3ccsc3n2)cc1)c1cccc(F)c1	x	x	x	n
O=C(c1ccc(Br)o1)N1CCN(Cc2ccc3c(c2)OCO3)CC1	-81	n	n	n
CC(C)(C)n1nnnc1C(c1cccs1)N1CCN(C/C=C/c2ccccc2)CC1 (stereo not given)	-121.7	x	x	n
CCOc1ccc(NS(=O)(=O)c2ccc(NC(=S)NC(C)=O)cc2)cc1	n	n	n	n
N#CC1=C(N)C(C#N)(C#N)C(c2cccnc2)C2CN(C(=O)OCc3ccccc3)CC=C12 (stereo not given)	-74	n	n	n
COc1ccc(-c2cn3nc(N4CCC(C(=O)Nc5ccccc5OC)CC4)sc3n2)cc1	x	x	x	n
Cc1cc(NC(=O)CS(=O)(=O)c2cn(Cc3cccc(C(F)(F)F)c3)c3ccccc23)no1	n	x	x	n
COc1cccc(Nc2c(Nc3cccc(OC)c3)c(=O)c2=O)c1	-68	n	n	n
Cn1cc(C(=O)NCCc2ccccc2)c(=O)c2cc(S(=O)(=O)N3CCCCC3)ccc21	x	x	x	n
Cc1cccc(C)c1OCc1nnc(SCC(=O)Nc2ccccc2F)o1	n	n	n	n
CCN(CC)C(=O)NC1CC2CCCC(C1)N2Cc1ccccc1 (stereo not given)	-65	n	n	n
CCc1c(C)nc(N2CCOCC2)[nH]c1=O	n	n	n	n
Cc1cc(/C=C2/C(=O)NN(c3ccccc3)C2=O)c(C)n1-c1ccc(O)cc1	n	n	n	n
CC1CCCN(CCCOc2ccc(Br)cc2Cl)C1 (stereo not given)	-77	n	n	n
CCOc1nc(NCc2ccco2)nc(Nc2ccc(OC)cc2)n1	n	n	n	n
CCC1CN(C(=O)N2CCC(C(=O)N3CCN(c4ccccc4F)CC3)CC2)c2ccccc2O1 (stereo not given)	x	x	x	n
CCOc1ccc(NC(=O)Cn2cc(C(=O)c3ccccc3)c(=O)c3cc4c(cc32)OCCO4)cc1	x	x	x	n
COc1ccccc1NC(=O)CCS(=O)(=O)c1cc2c3c(c1)CCN3C(=O)CC2	x	x	x	n
CCSc1ncc(Cl)c(C(=O)Nc2ccc(S(=O)(=O)Nc3nccc(C)n3)cc2)n1	x	x	x	n
CCOC(=O)Cc1cc(-c2ccccc2)nc2ccc3ccccc3c12	n	n	n	n
SMILES	D3 antag	TSHR antag	B2AR arrestin	D3 ag
COc1ccc(-c2nc3ccccc3s2)cc1NC(=O)COc1cccc(C)c1	x	x	x	n
COc1ccc(-c2noc(-c3ccc(N4CCC(C)CC4)c([N+](=O)[O-])c3)n2)cc1OC	x	x	x	n
O=C(NCc1ccc2c(c1)CCN2C(=O)c1ccccc1)c1ccco1	x	x	x	n
COc1ccc(-c2c(C(=O)c3ccccc3)[nH]c(N)c2C(=O)c2ccc(Br)cc2)cc1OC	-73	x	x	n
Cc1ccc(Nc2cc(C)nn2-c2nc(C)cc(C)n2)cc1	u	n	n	n
Cc1cccc(N2CCN(CC(=O)NCC3CCCCC3)CC2)c1C	-63.0	n	n	n
CCC(c1nnnn1-c1c(C)cccc1C)N1CCN(c2cccc(C(F)(F)F)n2)CC1 (stereo not given)	-67.9	x	x	n
Fc1ccc(-c2noc3ncnc(NCCCN4CCN(c5ccccc5)CC4)c23)cc1	x	x	x	n
CN1CCN(C2CN(Cc3cn(Cc4cccc(C(F)(F)F)c4)nn3)S(=O)(=O)C2)CC1 (stereo not given)	-51	x	x	n
Cc1cc2c(cc1S(=O)(=O)Nc1ccc(C(C)C)cc1)OCCN2C	x	n	n	n
O=C(C1=C(O)C(=O)N(CCN2CCOCC2)C1c1ccccc1)c1cccs1 (stereo not given)	-52	x	x	n
CC1(C)CC(=O)c2cc(OCC(=O)NCCCN3CCN(c4ccccc4F)CC3)ccc2O1	-55	n	n	n
Cn1c(-c2ccccc2F)cc2onc(-c3ccccc3)c2c1=O	n	n	n	n
CCOc1ccc(Cl)cc1CNCCNCCO	u	n	n	n
COc1ccccc1Cn1c(C)c(C(=O)NCc2ccco2)sc1=O	n	x	x	n
COc1ccc(N/C(=N\c2nc(C)cc(C)n2)NC(=O)C(C)C)cc1OC	-65.2	n	n	n
Cc1cccc(NC(=S)NC(=O)c2cc(-c3ccccc3)nc3ccccc23)c1	-53.6	n	n	n
COc1cc([N+](=O)[O-])cc(/C=N/NC(=O)c2cc(-c3ccccc3)nc3ccccc23)c1O	n	n	n	n
